KCNQ2 enhance: KCNQ2 (rat) channel potentiation. actives 0.54% (n = 310,000). AID 2239. CHO-K1 KCNQ2, FluxOR thallium flux fluorescence; stronger effect = higher value. B-score at 10 µM;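 active = fluorescence ratio B-score at least 3 SD of library B-scores, with initial fluorescence B-score within 3 of them, cut at about 5.3 in these data; same plate scores as AID 2156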;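 also: B-score of peak minus minimum over baseline fluorescence ratio after K+ and Tl+ stimulus; positive B-score means potentiation of KCNQ2 with more thallium influx and brighter signal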
KCNQ2 block: inhibitors of rat KCNQ2 potassium channel | CHO-K1 KCNQ2, FluxOR thallium flux, 20 min; stronger effect = lower value | B-score at 10 µM | actives 1.1% (n = 310,000) | AID 2156;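 active = fluorescence ratio B-score at most minus 3 library SDs, with starting brightness B-score within 2 library SDs, cut at about -5.5 in these data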
KCNQ2 block conf: confirmation of rat KCNQ2 potassium channel inhibitors | KCNQ2-expressing cells, thallium flux, inhibition; stronger effect = lower value | activity change, negative = inhibition, % at 10 µM | shares compounds with KCNQ2 block | AID 493025 | actives 57% (n = 1,000)
KCNQ1 spec: KCNQ2 inhibitor that also affects human KCNQ1 channel. shares compounds with KCNQ2 block. KCNQ1-expressing cells, FluxOR thallium flux fluorescence; stronger effect = lower value. activity change, negative = inhibition, % at 10 µM. actives 15% (n = 1,000). AID 493026;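 active = activity change at least 3 SD of negative controls below their mean in both duplicate wells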;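 also: CHO cells stably transfected with KCNQ1 and depolarized by potassium stimulus; peak minus minimum fluorescence over baseline after thallium addition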
CHO Tl ctr: counter-screen for KCNQ2 inhibitors: effect in parental CHO cells | shares compounds with KCNQ2 block | thallium flux counter-screen; stronger effect = lower value | activity change, % at 10 µM | actives 14% (n = 1,000) | AID 493029
KCNQ2 patch conf: rat KCNQ2 inhibition confirmed by electrophysiology | shares compounds with KCNQ2 block | KCNQ2-expressing cells, automated patch clamp current | calls only at 10 µM | actives 49% (n = 550) | AID 588531
Each line names hits and unclear results; the compound was inactive in the other large screens (follow-up assays come after a bar, where shown). Compounds with a hit are over-represented: about 1.6% of the library has one in this group of screens. Unless noted, no rule for the calls is given here.

Cc1ccccc1C(=O)NC(CC(C)C)C(=O)Nc1ccc(F)c([N+](=O)[O-])c1 (configuration not stated)	none (no result: KCNQ2 enhance)
CCOC(=O)c1c(C)nc2c(c(SC)nn2-c2ccccc2)c1N	none
CCn1c(=O)c(C(=O)NCc2ccccc2)c(O)c2ccccc21	none (no result: KCNQ2 enhance)
Cc1cccc(C)c1OCCNC(=O)OCc1ccccc1	KCNQ2 block -6.9 | KCNQ2 block conf inactive | KCNQ1 spec inactive | CHO Tl ctr inactive
Cc1ccc(SCC(=O)OCC(=O)NCCC2=CCCCC2)cc1	none
CCOC(=O)C1=C(C)NC(=O)NC1c1ccc(-c2ccc(Cl)cc2)o1 (configuration not stated)	none
C=C(C)c1cccc(C(C)(C)NC(=O)N(Cc2ccccc2)Cc2ccco2)c1	KCNQ2 block -8.68 | KCNQ2 block conf -23.0% | KCNQ1 spec inactive | CHO Tl ctr inactive | KCNQ2 patch conf inactive
CCC1(C(=O)c2ccccc2)C2c3cc(Br)ccc3OC(=O)C21C(=O)N1CCOCC1 (configuration not stated)	KCNQ2 block -9.7 | KCNQ2 block conf inactive | KCNQ1 spec inactive | CHO Tl ctr inactive
O=C(COc1cc2oc(=O)c3c(c2cc1Cl)CCC3)NCCCn1ccnc1	none
Cc1nn(C)c(C(=O)N/N=C/c2ccccn2)c1[N+](=O)[O-]	none
O=C(CN(Cc1ccco1)C(=O)c1ccc(Cl)cc1)Nc1c(Cl)cc(Cl)cc1Cl	none (no result: KCNQ2 enhance)
CC(C)(C)c1ccc(C(=O)NCCOc2ccccc2)cc1	none (no result: KCNQ2 enhance)
CC(=O)Nc1cccc(C(=O)OCC(=O)Nc2ccc(Cl)cn2)c1	none (no result: KCNQ2 enhance)
NC(=O)C1CC(O)CN1c1nc(CN2CCOCC2)nc2scc(-c3ccccc3)c12 (configuration not stated)	KCNQ2 block -8.9 | KCNQ2 block conf inactive | KCNQ1 spec inactive | CHO Tl ctr inactive
CC(=O)c1ccc(OCC(O)CN2CCN(S(=O)(=O)c3c(C)c(C)cc(C)c3C)CC2)cc1 (configuration not stated)	none (no result: KCNQ2 enhance)
Cc1cccc2nc(-c3ccccc3)nc(N[C@@H](CO)c3ccccc3)c12	none (no result: KCNQ2 enhance)
Cc1ccc2c(C)c(C(=O)N(C)Cc3nccn3C)oc2c1C	KCNQ2 block -7.6 | KCNQ2 block conf inactive | KCNQ1 spec inactive | CHO Tl ctr inactive
Cc1ccc(-c2cc(C(=O)N3CCC(C)CC3)c3ccccc3n2)cc1	KCNQ2 block -8.3 | KCNQ2 block conf -29% | KCNQ1 spec inactive | CHO Tl ctr inactive | KCNQ2 patch conf inactive
C/C(=C\C(=S)Nc1ccccc1)Nc1cccc2ccccc12	none (no result: KCNQ2 enhance)
O=C(CCc1nc2ccccc2[nH]1)Nc1ccc(F)cc1	none (no result: KCNQ2 enhance)
Cc1ccc(/C=C2\SC(N3CCN(C(c4ccccc4)c4ccccc4)CC3)=NC2=O)o1	none (no result: KCNQ2 enhance)
COC(=O)c1cn(C(=O)c2ccccc2)c2ccccc12	none (no result: KCNQ2 enhance)
C=CCNCCOCCOc1ccc(Cl)cc1C(C)(C)C	none (no result: KCNQ2 enhance)
CN1/C(=C\C(=O)c2cncc(Br)c2)C(C)(C)c2ccccc21	KCNQ2 block -7.99 | KCNQ2 block conf -39.5% | KCNQ1 spec -43.0% | CHO Tl ctr -37.0% | KCNQ2 patch conf inactive
Cc1ccc(O)c(C(=O)c2cc(C(=O)NCCc3ccccc3)c(=O)n(CCc3ccccc3)c2)c1	KCNQ2 block -7.1
O=C(O)c1ccccc1C(=O)Nc1ccc(Oc2cccc3ccccc23)cc1	none
S=C(NCc1cccnc1)Nc1ccc(Oc2ccccc2)cc1	none
O=C(CN1C(=O)C(c2ccccc2)Oc2cccnc21)NCc1ccccc1F (configuration not stated)	KCNQ2 block -6.83 | KCNQ2 block conf -21.5% | KCNQ1 spec inactive | CHO Tl ctr inactive | KCNQ2 patch conf active
FC(F)(F)c1cccc(Cn2nnnc2-c2cccc(C(F)(F)F)c2)c1	none (no result: KCNQ2 enhance)
CCc1cccc(CC)c1NC(=O)c1cccc(NC(=O)c2ccccc2)c1	none (no result: KCNQ2 enhance)
Cc1cccc(N2C(=O)c3ccc(C(=O)Nc4ccccn4)cc3C2=O)c1	none

Source: PubChem
